# Results published in PubChem BioAssay AID720526 (National Center for Advancing Translational Sciences (NCATS), 2013).
# Inconclusive results are not listed. Entries that show only a call come without a potency. Active and inactive are the calls of the source. Calls come from the whole dose curve; as a rule, active = well fitted activation curve with a large enough effect; inconclusive = small, poorly fitted or top-dose-only effect; inactive = no such curve, though single readings can be large or run the other way.
# Assay: qHTS Assay for NPC1 Promoter Activators: Hit Validation Using Renila Luciferase Read-Out for NPC1
# Conditions: Huh7 NPC1 promoter-luciferase reporter, luminescence, 24 h; series mostly up to 76.9 µM
# Source text: Niemann Pick Type C (NPC) is a rare neurodegenerative lipidosis that is characterized by lipid storage in the endosomal/lysosomal system. Treatment modalities for this devastating disease are currently non-existent due to the severe obstacles associated with accessing the central nervous system with proteins or genes. The majority of mutations causing NPC disease are missense mutations that are distributed throughout the length of the NPC1 protein, with the most prevalent being the I1061T allele. Although NPC1 mutant proteins may be functional, they are typically trapped in the ER due to misfolding. […] We have developed and optimized a cell based renilla luciferase reporter assay in 1536 well format for the identification of up-regulators of the mutant Rab9 promoter. This assay presents data on the validation of hits from the primary screen, which used a firefly luciferase read-out. NIH Chemical Genomics Center [NCGC] NIH Molecular Libraries Probe Production centers Network [MLPCN] MLPCN Grant: MH089375 Assay Submitter (PI): Yiannis A. Ioannou
# Huh7 cells stably expressing NPC promoter-luciferase will be seeded at 1,500 cells/well in 5 uL in 1,536-well white opaque plates with 23 nL/well of compound in DMSO solution. The assay plates will be incubated at 37 deg C for 24 hours, after which 3 uL/well BriteLite plus luciferase detection reagent mixture (Perkin Elmer) will be added. Luminescence signal will be measured in a ViewLux plate reader (Perkin Elmer) after a 10 minute incubation at the room temperature.
# Potency is the fitted concentration of half-maximal effect.
row,SMILES,Potency
1,COCCSc1ncnc2c1oc1nc3c(cc12)COC(C)(C)C3,inactive
2,CC1=C(C(=O)OC2CCCC(C)C2)C(c2ccccc2)NC(=O)N1 (stereo not given),inactive
3,CCOC(=O)c1ccc(NC(=O)Oc2cc(C)c(Cl)cc2C(C)C)cc1,inactive
4,CCCN(CCC)CCCNC(=O)c1cc2cc3ccc(Cl)cc3nc2o1,inactive
5,Cc1ccc(C)c(Nc2cc(C)nc3ncnn23)c1,inactive
6,O=CN1CCN(C(=O)c2ccccc2Cl)CC1,inactive
7,OCCC1CN(Cc2nc3ccccc3s2)CCN1C1CCCC1 (stereo not given),inactive
8,COCCNC(=O)Cn1nc(-c2ccccc2)c2ccccc2c1=O,inactive
9,N#C/C(=C\c1ccc[nH]1)C(=O)Nc1ccccc1Cl,23.2 µM (active)
10,Cc1nc(-c2ccccn2)sc1C(=O)Nc1ccc(F)cc1F,inactive
11,CCC(=O)NC(=S)Nc1ccc(N2CCOCC2)cc1,inactive
12,FC(F)(F)c1ccc(Nc2nnnc3ccccc23)cc1,inactive
13,O=C(NCCc1c[nH]c2ccccc12)C(=O)NCC(c1ccco1)N1CCN(c2ccccc2F)CC1 (stereo not given),inactive
14,COCCNC(=O)CN1C(=O)NC(c2ccccc2)(c2ccccc2)C1=O,inactive
15,COC(=O)c1ccccc1NC(=O)c1ccc(-c2ccc(Br)cc2)o1,inactive
16,O=C(CCS(=O)(=O)c1ccccc1)Nc1ccc(-c2nc3ccccc3s2)cc1,inactive
17,O=C(/C=C/c1ccco1)NCC1OCCc2ccccc21 (stereo not given),inactive
18,CC(=O)Nc1nnc(SCC(=O)NCCOc2ccccc2)s1,inactive
19,O=C(N/N=C/c1ccc(-c2ccc(Br)cc2)o1)c1ccc2c(c1)OCO2,inactive
20,NC(=O)C1(NC(=O)[C@@H]2CC3(CC(c4cccc(NC(=O)[C@@H]5CCC(=O)N5)c4)=NO3)CN2C(=O)c2ccccc2)CC1 (stereo not given in full),inactive

row,SMILES,Potency
1,CCOc1cc(C2C(C#N)=C(N)Oc3n[nH]c(C)c32)ccc1OCCN1CCOCC1 (stereo not given),inactive
2,COc1ccc(NC(=O)Nc2ccc(Cc3ccncc3)cc2)cc1OC,inactive
3,Cc1ccc2nc(Nc3ccc(Cl)cc3)c3nncn3c2c1,inactive
4,O=C(NC1CCCC1)C(c1ccc(F)cc1)N(C(=O)c1csnn1)c1ccccc1 (stereo not given),inactive
5,COc1ccc(-c2cc(C(=O)Nc3ccccc3F)on2)cc1,inactive
6,CCC(=O)Nc1cc(-c2cc3ccccc3oc2=O)ccc1OC,inactive
7,COCCNC(=O)C1CCC(CNS(=O)(=O)c2ccc(F)cc2)CC1 (stereo not given),inactive
8,CN(C)C(CNC(=O)CNC(=O)c1ccc2ccccc2c1)c1ccccc1 (stereo not given),inactive
9,Cc1ccc2nc(NC(=O)CCn3cccc3)sc2c1,inactive
10,COc1ccc(NC(=O)CCCN2C(=O)C(c3ccccc3)Oc3cccnc32)cc1OC (stereo not given),inactive
11,CC(=O)Nc1ccc(NC(=O)COc2ncnc3ccccc23)cc1,inactive
12,COc1ccc(-c2nnc(SCC(=O)/C(C#N)=C(\C)N)o2)cc1,inactive
13,Cc1ccc(S(=O)(=O)/N=C2\C=C(Nc3cccc(C(=O)O)c3)C(=O)c3ccccc32)cc1,inactive
14,Cn1c(CCN2CCN(c3ccccc3)CC2)nc2cc(NC(=O)c3ccco3)ccc21,inactive
15,Cc1cc(C)c2c(N)c(C(=O)Nc3ccc([N+](=O)[O-])cc3)sc2n1,inactive
16,Cc1ccc(NC(=O)c2ncc(Cl)c(Cl)c2Cl)cc1C,inactive
17,CCOC(=O)c1ccc(-c2nnc(-c3ccc(Cl)cc3Cl)o2)cc1,inactive
18,CC(Sc1ncnc2c1cnn2-c1ccccc1)C(=O)Nc1ccc(N2CCOCC2)cc1 (stereo not given),inactive
19,CCOC(=O)CSc1nc2cc3c(cc2cc1C#N)OCO3,inactive
20,COc1ccccc1C(=O)Nc1nnc(SCC(=O)NC2CCCC2)s1,inactive
